Most compounds without a hit are left out; they make up all but 11% or so of the library.
ALDH1A1 block – ALDH1A1 (human) enzyme inhibition. P00352. Purified ALDH1A1, NADH fluorescence, propionaldehyde substrate. Potency, µM (highest dose often 75.3 µM), for the others: at the highest dose activity, negative = inhibition, usual class: inhibitors. AID 1030. 220,000 compounds, 7.3% hits; active = well fitted inhibition curve with a large enough effect, not every such curve was filed as active; inconclusive = small, poorly fitted or top-dose-only effect, or another doubt; inactive = no such curve, though single readings can be large or run the other way;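 also: potency is read from the fitted curve at half-maximal effect; plate controls were no enzyme wells and a reference inhibitor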
IMPase inh – IMPase inhibition in cells; P97697; CHO-M1 cells, IP1 accumulation, HTRF TR-FRET ratio; inhibition (IP1 accumulation), % at 46.1 µM; 120,000 tested, under 10 active; AID 901; active = well fitted curve in the direction sought with a large enough effect in the signal ratio, not every such curve was filed as active; inconclusive = small, poorly fitted or top-dose-only effect, or a change in a side signal; inactive = no such curve, though single readings can be large or run the other way; the % refers to the signal ratio;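 also: cells stimulated with carbachol in lithium chloride buffer; plate controls were DMSO basal wells for no effect and reference inhibitor wells for full effect; higher means more IMPase inhibition seen as more IP1 and lower FRET ratio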
Target sequence (P97697 whole entry, looked up): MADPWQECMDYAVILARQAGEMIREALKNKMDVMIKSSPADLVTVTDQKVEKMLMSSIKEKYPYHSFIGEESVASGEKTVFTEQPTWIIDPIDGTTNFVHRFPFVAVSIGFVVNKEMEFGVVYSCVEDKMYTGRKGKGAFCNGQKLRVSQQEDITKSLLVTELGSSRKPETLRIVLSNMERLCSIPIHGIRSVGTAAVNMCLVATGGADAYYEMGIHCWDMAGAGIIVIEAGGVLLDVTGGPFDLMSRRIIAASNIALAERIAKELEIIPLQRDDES
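In this qHTS, compounds (final up to 46 uM) act on CHO-M1 cells that are then activated through the M1 receptor with carbachol, in pH 7.4 buffer containing 50 mM LiCl, for 30 min. IP1 accumulation is quantified by the IP-One immunoassay.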
PNC inhibitor – inhibitors of perinucleolar compartment assembly; PC3M PTB-GFP, PNC prevalence imaging, 16 h; stronger effect = lower value; activity change (PNC), negative = inhibition, % at 10 µM; 140,000 compounds, 3.1% hits; AID 2417;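 active = readout at or below -70, meaning at least 70% loss of cells showing the perinucleolar compartment, a nuclear body marking cancer cells; inconclusive = readout between -30 and a set limit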;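 also: plate controls were DMSO wells for no effect and camptothecin positive control wells for full effect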
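Compounds are pinned in duplicate onto adhered PC3M cells stably expressing GFP-tagged PTB and incubated 16 h at 37 C. Cells are then fixed, nuclei stained with Hoechst, and PNC-positive cells counted.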
IMPase Li inh – membrane-permeable IMPase blocker, potentiated with lithium; Potency, µM (highest dose often 59.4 µM), inactives show at the top dose activity, negative = IMPase inhibition, hits mostly inhibitors; 210,000 compounds, 0.35% hits; CHO-M1 cells, IP1 TR-FRET (IP-One), carbachol + lithium;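 also: IP1 builds up when IMPase is blocked and the TR-FRET signal falls; potency is read from the fitted curve at half-maximal effect; plate controls were basal vehicle for no effect and high inhibitor control for full effect; nearly all actives have a fitted effect of over 50% in size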
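Steps: plate 2000 CHO-M1 cells per well and culture 16–30 h; add compound and lithium; incubate 30 min, 37C; add d2-IP1 tracer and Eu cryptate anti-IP1 antibody in lysis buffer; read after 10 min at room temperature.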
NPSR antagonist – antagonists of human neuropeptide S receptor cAMP signaling; Q6W5P4; CHO-NPSR cells, cAMP TR-FRET, antagonist mode; Potency, µM (top dose mostly 38.3 µM), for inactives: at the highest dose activity change, negative = inhibition, actives largely listed as inhibitors; 220,000 compounds, 1% hits; also: potency is read from the fitted curve at half-maximal effect; nearly all actives have a fitted effect of over 50% in size
HPGD inh – HPGD (human) dehydrogenase inhibition. Potency, µM, for inactives: top-dose activity change, negative = inhibition, usual class: inhibitors. purified HPGD, NADH fluorescence kinetic, PGE2 substrate. P15428. 150,000 compounds, 4.3% hits; active = well fitted inhibition curve with a large enough effect, not every such curve was filed as active; inconclusive = small, poorly fitted or top-dose-only effect, or another doubt; inactive = no such curve, though single readings can be large or run the other way; also: potency is read from the fitted curve at half-maximal effect
Target sequence (P15428 whole entry, looked up): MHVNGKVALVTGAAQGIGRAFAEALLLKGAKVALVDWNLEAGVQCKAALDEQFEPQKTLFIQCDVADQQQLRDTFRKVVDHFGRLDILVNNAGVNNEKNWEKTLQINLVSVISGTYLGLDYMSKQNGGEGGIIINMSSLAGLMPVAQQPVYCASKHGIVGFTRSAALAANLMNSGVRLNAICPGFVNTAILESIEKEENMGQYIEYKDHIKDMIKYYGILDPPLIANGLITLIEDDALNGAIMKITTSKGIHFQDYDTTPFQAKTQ
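NADH formation kinetics: reaction with 30 uM PGE2 and 1 mM NAD+ (final), 20 nM enzyme, Tris-HCl pH 8 with Tween 20, after 15 min compound preincubation at room temperature. Fluorescence change, last versus first of five reads.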
Numbers without * were called inactive; ? = inconclusive; / = not tested or not shown; [ ] = remark or other dose. Unless noted, calls follow the shape of the dose curve; as a rule, active = well fitted curve in the direction sought with a large enough effect; inconclusive = small, poorly fitted or top-dose-only effect, or another doubt; inactive = no such curve, though single readings can be large; an effect the other way counts as inactive or inconclusive. Unless noted, % is scaled to controls: 0 for no effect and ±100 for the full control effect.

SMILES	ALDH1A1 block	IMPase inh	PNC inhibitor	IMPase Li inh	NPSR antagonist	HPGD inh
O=C(c1c[nH]c2ccc(S(=O)(=O)N3CCOCC3)cc2c1=O)N1CCC2(CC1)OCCO2	?	/	/	-17%	11%	/
Cc1cc(OCC(=O)Nc2c(C)n(C)n(-c3ccccc3)c2=O)c2c3c(c(=O)oc2c1)CCC3	3.2µM*	-5	20	1%[38.3 µM]	-11%[46.1 µM]	?
Oc1c(Br)cc(Br)cc1Br	-1%	/	/	9%	/	-9%
Cc1ccc(-c2nc3ccccc3c(=O)n2-c2cccnc2)cc1	0%	/	-26	7%	11%	-2%
O=C1NC(=O)N(Cc2ccccc2)C(=O)/C1=C/N1CCCc2ccccc21	8.9µM*	-2	48	-3%	25%	-24%
NCCc1c[nH]c2ccc(O)cc12	11%	/	/	-16%	/	-3%
C=CC=O	0.022µM*	/	/	0%	/	-7%
C[N+]1(C)C2CCC1CC(OC(=O)c1c[nH]c3ccccc13)C2 (stereo unspecified)	22µM*	/	/	18%	?	-26%
CN1C(=O)C(C2c3ccccc3C(=O)N2Cc2ccc([N+](=O)[O-])cc2)C(=O)N(C)C1=O (stereo unspecified)	0%	-3	19	-2%[38.3 µM]	-6%[46.1 µM]	-6%
CN(CCc1ccc(Cl)c(Cl)c1)[C@H]1CCCC[C@H]1N1CCCC1	25µM*	17	/	32%	/	-3%
Cc1sc(-n2c(C)cc(C=C3C(=O)NC(=O)NC3=O)c2C)c(C#N)c1C	0.63µM*	1	24	-4%	-7%	-29%
O=c1[nH]c(=O)n(Cc2ccccc2)c(O)c1C=NCCN1CCOCC1	?	7	?	-6%[38.3 µM]	-6%[46.1 µM]	32µM*
COc1ccc(OC)c(C2C(C#N)=C(N)Oc3c2c(C)nn3-c2ccc(C)cc2)c1 (stereo unspecified)	?	8	?	11%[38.3 µM]	-22%[46.1 µM]	-28%
COc1ccc(C(=O)C2CCCN(C3CSCCSC3)C2)c(C)c1 (stereo unspecified)	14µM*	/	/	24%	-19%	/
CCOc1ccc(Cl)cc1CNCCc1ccc(F)cc1	14%	/	/	15%	-13%	/
CC(c1ccc(F)cc1)n1cc(C(=O)NCc2ccc3c(c2)OCO3)nn1 (stereo unspecified)	1%	4	-90*	/	-15%[46.1 µM]	/
CCCCC/C=C\C/C=C\C/C=C\C/C=C\CCCC(=O)NC(C)C(=O)O (stereo unspecified)	-4%	/	/	14%	/	-6%
Cc1ccc(-n2c(C)cc(/C=C3/C(=O)NC(=O)N(Cc4ccco4)C3=O)c2C)cc1	14µM*	-8	13	13%	-27%	?
CCCCC/C=C\C/C=C\C/C=C\C/C=C\CCCC(=O)N(Cc1ccc(O)c(Cl)c1)Cc1ccc(O)c(Cl)c1	3.5µM*	/	/	10%	/	-3%
Cc1ccc2c(c1)CNc1ccccc1O2	3%	6	-11	-10%[38.3 µM]	5%[46.1 µM]	-29%
COc1cc(/C=C2/C(=O)N(c3ccccc3)N=C2C)ccc1OS(=O)(=O)c1ccccc1	?	/	?	14%	-26%	20µM*
CN1CCC2(O)OCCCC2C1 (stereo unspecified)	15%	/	/	/	-8%	/
COc1ccc(CN2C(=O)NC(=O)/C(=C/c3ccc([N+](=O)[O-])o3)C2=O)cc1	18µM*	/	/	3%	10%	/
CCOc1ccc(-c2nc3ccc(-c4nc5ccc(N6CCN(C)CC6)cc5[nH]4)cc3[nH]2)cc1	?	/	/	13µM*	/	/
O=C(CCCCCn1c(=S)[nH]c2ccccc2c1=O)N1CCC2(CC1)OCCO2	-7%	0	10	15%[38.3 µM]	?	-24%
SMILES	ALDH1A1 block	IMPase inh	PNC inhibitor	IMPase Li inh	NPSR antagonist	HPGD inh
CC(C)[C@]12O[C@H]1[C@@H]1O[C@]13[C@]1(O[C@H]1C[C@H]1C4=C(CC[C@@]13C)C(=O)OC4)[C@@H]2O	-1%	/	/	0%	8%	/
COc1ccc2nc3oc(C(=O)N4CCC5(CC4)OCCO5)cc3cc2c1	?	/	/	-9%	0%	/
CN1C(=O)C(=Cc2ccccc2Oc2ccc(Cl)cc2)C(=O)N(C)C1=O	?	7	-20	0%	?	25µM*
CC1(C)CC(=O)c2cc(OCC(=O)N3CCN(Cc4ccccc4)CC3)ccc2O1	?	/	/	-16%	1%	/
Clc1ccc(C(c2ccc(Cl)cc2)n2cc[n+](CC(OCc3ccc(Cl)cc3Cl)c3ccc(Cl)cc3Cl)c2)cc1 (stereo unspecified)	-10%	/	/	21%	13µM*	-6%
c1ccc(-c2nc(N3CCOCC3)s[n+]2-c2ccccc2)cc1	1.8µM*	/	64	-5%	3%	10µM*
CCCCC/C=C\C/C=C\C/C=C\C/C=C\CCCC(=O)NCc1ccoc1	18µM*	/	/	0%	/	-26%
CCN(CC)CCN=Cc1c(O)n(Cc2ccccc2)c(=O)[nH]c1=O	8%	1	41	25%[38.3 µM]	-17%	35µM*
CC1COC2=C1C(=O)C(=O)c1c2ccc2c1CCCC2(C)C (stereo unspecified)	22µM*	/	/	-8%	/	20µM*
COC(=O)Nc1nc2ccccc2[nH]1	12%	/	/	-8%	/	-2%
c1ccc2c(CCNC3=NCCC3)c[nH]c2c1	3%	8	-83*	-3%[38.3 µM]	-16%[46.1 µM]	-10%
O=C(c1ccncc1)N1CCC2(CC1)CN(Cc1ccccc1)C2	-1%	/	/	34%	/	-3%
CCCCCCn1c(O)c(C=NCCN2CCOCC2)c(=O)[nH]c1=O	3%	/	-114*	-1%	9%	-6%
COc1ccc(C(=O)C2CCCN(C3CSCCSC3)C2)c(OC)c1 (stereo unspecified)	14µM*	/	/	25%	24%	/
Cc1ccccc1OP(N)(=O)Oc1ccccc1C	5%	/	/	-6%	6%	/
Cc1cccc(N2C(=O)NC(=O)/C(=C/c3ccc([N+](=O)[O-])o3)C2=O)c1	-4%	/	-21	-4%	-3%	13µM*
O=c1[nH]c(=O)n(Cc2ccc(F)cc2)c(O)c1C=NCc1cccnc1	-7%	4	?	2%[38.3 µM]	-15%[7.67 µM]	16µM*
O=C(CN1CCCC1=O)N1CCOCC1	-2%	-3	?	16%[38.3 µM]	-1%[46.1 µM]	-7%
Cc1cc(OCC(=O)Nc2cc(C)nn2-c2ccccn2)c2c3c(c(=O)oc2c1)CCC3	?	8	4	-5%[38.3 µM]	-2%[46.1 µM]	-17%
CC(C)Cc1nnc(NC(=O)CCC(=O)N2CCN(CCOC(c3ccccc3)c3ccccc3)CC2)s1	?	-1	12	15%	-32%	1%
Cc1cc([P+](=O)O)c(C)n1-c1ccc(Br)cc1	-3%	8	11	-14%[38.3 µM]	-2%[46.1 µM]	-4%
O=C1C(Cl)=C(N2CCCCCC2)C(=O)N1c1ccccc1	?	10	?	37%[38.3 µM]	20%[46.1 µM]	16µM*
CC(=Nc1c(C)n(C)n(-c2ccccc2)c1=O)c1c(O)n(Cc2ccccc2)c(=O)[nH]c1=O	-8%	12	16	15%[38.3 µM]	-9%[46.1 µM]	20µM*
CCCN(CCC)[C@H]1CCc2c(F)ccc(O)c2C1	-9%	7	/	35%	-12%[46.1 µM]	-13%
CCn1c(O)c(C(c2ccccn2)c2c(O)n(CC)c(=S)[nH]c2=O)c(=O)[nH]c1=S	25µM*	-7	60	-11%[38.3 µM]	-10%[46.1 µM]	-8%

Source: PubChem BioAssay (National Center for Advancing Translational Sciences (NCATS))
